Nine compounds from PubChem BioAssay (NCI) can be followed below.

The panel holds about 83,000 compounds, 20% with a hit somewhere; the sample as a whole holds those more often.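 Each cell line was grown in a 96-well plate and treated with one concentration of compound for 48 hours. Values below 10 were considered active.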 A number with no mark means an inactive call.

For the experiment, the system named is KM12 colon. Put plainly: NCI-60 one-dose screen, 48 h (100 = growth as untreated, 0 = no growth, -100 = all killed). To be noted: 10 µM unless noted.
`CCOC(=O)c1nnn(-c2no[n+]([O-])c2-c2ccc(OC)cc2)c1COc1cccc2cccnc12`: the growth is 19.7%.

`NC(=O)c1ccccc1OCC(=O)Nc1ccc(Cl)c(Cl)c1`: the growth was 100%.

Turning to `C=C1CC[C@@H]2C(C)(C)[C@H](O)CC[C@@]2(C)[C@@H]1COc1ccc2ccc(=O)oc2c1`, the growth was 28.2%.

As to `O=S(Nc1ccccc1)c1ccc(Cl)cc1` (centres undefined), the growth is 109%.

Take `COc1cccc(-c2cn3nc(-c4cn(C)c5ccccc45)sc3n2)c1`: the growth was 72.6%.

Regarding `COc1cc2c(cc1-c1c(C)noc1C)ncc1nc(CN3CCOCC3)n([C@H](C)COC(F)F)c12`, the growth was 34.9%.

With `CN1c2ccccc2S(=O)(=O)n2c(SCC(=O)Nc3nc4ccc(F)cc4s3)nnc21`, the growth is 97.7%.

With `O=S(=O)(Nc1cc(Sc2nc3ccccc3s2)c(O)c2ccccc12)c1ccc2ccccc2c1`, the growth was 92.6%.

As for `Cn1c(C#N)ccc1-c1ccc(F)c(NC(=O)c2ccc(F)cc2)c1`, the growth is 60.9%.
